Mcl1-Bid inh = disrupts binding of human Mcl-1 to Bid peptide | TR-FRET Mcl-1/Bid-Dy647 peptide binding, 1536-well | Q07820 | 220,000 tested, 0.97% active | inhibition, % at 21.7 µM | AID 1021;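 active = compounds that cut the binding signal by more than half at the single screening dose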;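 note: His-tagged Mcl-1 with europium anti-His antibody binding Bid BH3 peptide; 0% = Mcl-1 plus peptide wells and 100% = peptide-only wells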
14-3-3 Bad PPI = disrupts binding of bovine 14-3-3 zeta to phospho-Bad peptide | 220,000 tested, 0.71% active | inhibition, % at 21.7 µM | TR-FRET 14-3-3zeta/Dy647-pBad peptide displacement, 1 h | P63103;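 active = inhibition above about 70%, limit read from the data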;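 note: 0% = full 14-3-3 plus peptide FRET controls and 100% = background without 14-3-3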
Target sequence (P63103 whole entry, looked up): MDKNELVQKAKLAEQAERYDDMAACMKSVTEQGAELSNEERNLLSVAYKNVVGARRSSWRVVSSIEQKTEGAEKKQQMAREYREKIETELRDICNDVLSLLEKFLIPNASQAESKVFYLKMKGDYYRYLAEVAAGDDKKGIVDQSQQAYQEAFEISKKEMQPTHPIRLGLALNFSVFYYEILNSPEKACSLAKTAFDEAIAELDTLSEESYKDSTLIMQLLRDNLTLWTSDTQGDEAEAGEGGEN
Mcl1-Noxa inh = Mcl-1/Noxa interaction inhibition; inhibition, % at 21.7 µM; AID 1022; TR-FRET Mcl-1/Noxa peptide binding, 2 h; 220,000 tested, 1.5% active; Q07820;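 active = compounds that cut the protein-peptide binding signal by more than 50% relative to plate controls in a single-dose test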;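 note: His-tagged Mcl-1 with rhodamine Noxa BH3 peptide and terbium anti-His antibody; 0% = Mcl-1 plus Noxa peptide wells and 100% = peptide-only wells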
eIF4E 4G PPI = inhibitors of eIF4E and eIF4G interaction in translation initiation; inhibition, % at 21.7 µM; TR-FRET eIF4E-eIF4GI(517-606) binding, 2 h; P63073+Q04637; AID 782; 220,000 tested, 0.37% active;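 note: 0% = full FRET control wells and 100% = background wells lacking eIF4GI fragment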
Bim-Mcl-1 = disrupts Bim peptide binding to human Mcl-1; Q07820; Bead-based flow cytometry, Bim peptide-Mcl-1 binding; inhibition, % at 10 µM; 190,000 tested, 0.1% active; AID 1009; in the data active = inhibition above about 40%;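 note: 0% = no compound tracer wells and 100% = peptide blocker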
p47phox inh = p47phox (human) inhibition | p47phox/p22phox peptide binding, fluorescence polarization, 2 h | P14598 | inhibition, % at 24.7 µM | 220,000 tested, 0.53% active;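 note: 0% = p47phox with labelled peptide and 100% = labelled peptide alone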
Target sequence (P14598 whole entry, looked up): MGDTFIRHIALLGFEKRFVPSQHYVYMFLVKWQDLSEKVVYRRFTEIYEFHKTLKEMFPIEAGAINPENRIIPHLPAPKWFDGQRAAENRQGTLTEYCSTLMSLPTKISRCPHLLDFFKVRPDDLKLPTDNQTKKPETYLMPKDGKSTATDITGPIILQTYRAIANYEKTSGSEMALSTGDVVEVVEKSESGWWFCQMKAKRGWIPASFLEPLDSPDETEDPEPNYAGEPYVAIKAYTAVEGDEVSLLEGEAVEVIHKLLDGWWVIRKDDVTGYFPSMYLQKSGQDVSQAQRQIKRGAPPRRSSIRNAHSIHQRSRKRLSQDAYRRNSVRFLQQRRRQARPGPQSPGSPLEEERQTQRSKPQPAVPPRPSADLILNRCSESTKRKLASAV
Starred values were filed as active, the others as inactive; . = not tested or not shown; [ ] = another dose, or the depositor's remark. This is a sample that favours compounds with a hit; in the whole collection about 3.3% have one here.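 Rule for the calls, unless noted: active = inhibition above about 30% (limit read from the data); inactive = the rest.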

SMILES	Mcl1-Bid inh	14-3-3 Bad PPI	Mcl1-Noxa inh	eIF4E 4G PPI	Bim-Mcl-1	p47phox inh
O=C(/C=C/c1ccco1)Nc1ccc2nn(-c3ccccc3)nc2c1	-45.5	10.5	78.4*	1.5	-5.0	-10.4
CCOC(=O)c1cc(-c2ccc(N3CCOCC3)cc2)nn1-c1ccccc1	-16.8	-8.5	8.4	-2.9	-2.0	-18.4
CCOc1cc(/C=C2\SC(=O)N=C2N)ccc1O	-48.5	-11.2	52.1*	-2.0	8.0	-35.9
OCCN=Cc1c(O)[nH]c2ccccc12	-15.6	-17.9	5.8	3.3	-2.0	-16.0
O=C(Nc1ccc2c(c1)OCCO2)c1ccccn1	-24.5	-21.4	8.4	4.6	-1.0	-1.9
COc1ccc(NC(=O)c2cc3c(=O)n(C)c4ccccc4c3s2)cc1OC	55.3*	5.7	40.6	10.1	-3.0	13.7
COc1cc(SC)ccc1C(=O)NCc1ccc(C)cc1	-21.5	14.2	5.0	-7.3	-6.0	-4.2
CCOC(=O)c1ccc(N2N=C(C)/C(=C/C=C/c3ccco3)C2=O)cc1	-13.3	-6.5	31.8	-0.2	0.0	16.7
CCOc1ccc(N2C(=O)CCC2=O)cc1	-22.2	-8.9	6.0	6.8	3.0	9.6
CC(C)N1CCc2c(sc(NC(=S)NC(=O)c3ccccc3)c2C#N)C1	-23.5	-6.4	34.9	-2.4	-9.0	-146.9
CN(CC(=O)Nc1ccc(N2CCOCC2)cc1)Cc1cc(=O)n2ccsc2n1	-42.9	-6.5	7.3	-0.8	0.0	-2.1
Cc1cc(N2CCN(C)CC2)n2cc(-c3ccc(F)cc3)nc2n1	-21.7	7.3	57.8*	-4.2	-1.0	0.5
O=c1cc(CO)oc(C(Nc2ccccn2)c2ccsc2)c1O (centres undefined)	5.5	-3.7	48.5	3.1	-2.0	-10.4
Clc1ccc2nc(CN3CCCc4ccccc43)cn2c1	100.3*	5.7	47.0	4.0	-4.0	-18.6
COc1ccc(Cl)cc1NC(=O)C(OC)c1ccccc1 (centres undefined)	27.2	86.8*	28.8	2.0	-2.0	2.8
COCCn1nnnc1CN1CCOCC1	29.3	74.6*	33.6	3.7	1.0	-8.9
COc1cc(/C=C(\C#N)c2[nH]nc(N)c2C#N)cc(OC)c1O	11.6	-13.8	56.4*	-0.8	0.0	-67.7
NS(=O)(=O)c1ccc(CCNC(=O)COC(=O)CN2C(=O)C3CCCCC3C2=O)cc1 (centres undefined)	-4.6	-14.5	11.4	0.2	-3.0	-4.1
CCNC(=O)NC(=O)C(C)OC(=O)C1CCN(S(=O)(=O)c2ccc(C)c(C)c2)CC1 (centres undefined)	-24.9	-7.7	-1.5	19.3	-1.0	-27.8
N#Cc1c(NC(=O)CSc2nc3c(c(C(F)(F)F)n2)CCc2ccccc2-3)sc2c1CCCC2	-14.1	4.6	6.2	-1.1	0.0	-28.8
C=CCn1c(SCC(=O)Nc2ccc(NC(=O)c3ccco3)c(OC)c2)nnc1-c1ccncc1	-13.8	-9.3	29.1	-2.1	0.0	94.2*
O=[N+]([O-])c1ccc(CN2C=NS(=O)(=O)c3ccccc32)cc1	1.9	3.7	45.3	-2.5	-19.0	-7.6
Nc1c(C(=O)NCc2cccnc2)sc(=S)n1-c1ccccc1	-11.1	5.4	13.6	32.6*	-2.0	-10.2
Cc1ccc(NC(=O)CN(C)C(=O)c2cc3ccccc3o2)cc1	-26.5	-15.8	14.7	-3.8	-2.0	8.5
CNc1ccc(/C=C/C(=O)c2ccc3c(c2)OCCO3)cc1[N+](=O)[O-]	-13.6	-0.2	-12.9	0.8	-5.0	-26.8
SMILES	Mcl1-Bid inh	14-3-3 Bad PPI	Mcl1-Noxa inh	eIF4E 4G PPI	Bim-Mcl-1	p47phox inh
CCC1CCC(NC2CCCCNC2=O)CC1 (centres undefined)	-2.0	-0.8	13.4	-0.2	-1.0	-2.5
COc1ccc(C2SCC(=O)N2CCCN(C)C)cc1 (centres undefined)	91.5*	-0.9	5.8	-2.1	-1.0	-4.0
Cc1cccc(C)c1OCC(C)N (centres undefined)	-43.1	6.7	-6.3	85.1*	.	5.1
O=C1CCCC(O)=C1N=Nc1ccc(C(=O)O)cc1	-47.8	51.2	54.0*	3.2	.	31.9*
CC(=O)Nc1ccc(-c2csc(N/N=C\c3ccncc3)n2)cc1	-32.4	5.5	51.4*	-3.2	.	-15.0
O=C(/C=C/c1ccncc1)c1cc(Cl)ccc1O	44.0	-3.5	14.1	4.0	.	-14.1
C=CCNC(=O)c1ccc(-c2nc(-c3ccc(Cl)c(Cl)c3)cs2)cc1	-15.1	7.6	5.4	-1.4	0.0	1.8
COc1ccccc1-c1nc(-c2ccc(Br)cc2)no1	-22.1	9.2	-22.2	0.0	7.0	-8.2
O=C(CNC(=O)c1ccc([N+](=O)[O-])cc1)N/N=C\c1ccc(OC(=O)c2ccccc2)cc1	74.7*	60.5	41.7	-60.3	19.0	-6.2
Nc1nc(N)c(N=Nc2ccc(C(=O)O)cc2)c(N)n1	-5.5	2.5	6.5	9.0	.	-9.3
CCOC(=O)N1CCC(N2CCN(S(=O)(=O)CC)CC2)CC1	7.8	71.8*	11.6	-5.7	-4.0	-4.3
CCN(CC)C(=O)/C=C/c1ccc(OC)c(S(=O)(=O)N2CCCCC2)c1	-2.9	-11.6	-11.2	-3.1	0.0	-7.2
COc1ccc(OC)c(Nc2ccc(Nc3cc(OC)ccc3OC)nn2)c1	-33.8	-7.0	54.1*	-3.5	-7.0	5.9
C=CCn1c(SCc2ccc([N+](=O)[O-])cc2)nnc1C(C)NC(=O)c1ccccc1 (centres undefined)	93.6*	-7.2	14.7	7.5	0.0	0.0
Cn1cc([C@@H]2C[C@H]3CN(C4CCCC4)C(=O)[C@]34CCCN24)c(-c2ccccc2)n1	-36.5	-10.2	-13.2	1.0	-3.0	-8.9
Cc1ccc(N=c2oc3cc(O)ccc3cc2C(N)=O)cc1	-11.1	-15.2	16.6	-6.5	0.0	-3.4
Oc1ccc(N=Nc2cccc(Cl)c2)cc1C=Nc1ccc(N2CCOCC2)cc1	56.3*	15.9	86.5*	1.0	0.0	1.1
COc1ccc(Nc2nc(-c3ccc(OC)cc3)cs2)cc1	-29.4	-7.5	7.7	-2.0	-6.0	-0.1
COc1ccc(/C=N/NC(=O)CN2CCSCC2)c(OC)c1	-7.3	15.8	60.2*	0.9	3.0	3.0
O=C1Nc2ccc(F)cc2C12Nc1ccccc1-c1nnc(SCc3ccccc3Cl)nc1O2 (centres undefined)	-6.6	-6.6	21.8	-9.1	1.0	39.5*
O=C(CN1CCC(n2nnc3cc(F)ccc32)CC1)Nc1ccccc1N1CCOCC1	-4.5	-7.3	7.3	-2.2	-1.0	0.9
O=[N+]([O-])c1ccc(-c2cc(-c3ccc(Cl)cc3)n[nH]2)cc1	43.7	64.8	81.3*	-24.7	3.0	-63.0
CCc1ccc(/C=N\n2cnnc2)cc1	-35.6	1.2	-5.3	0.6	.	-3.3

Screening data as filed in PubChem BioAssay.
